For some of these results: Entries with a potency or affinity are not part of this list.
What was measured:
Parameters in all cases: scale not given: direction of the effect not stated beside the values
[1] = molecular target: Protein translocase subunit SecA (Escherichia coli (strain K12)) (UniProt P10408); test: Assay to Identify E. coli SecA ATPase Inhibitors; format: functional; details: 30 µM
[2] = molecular target: T1, Ubiquitin-activating enzyme e1, putative (Leishmania donovani (strain BPK282A1)) (UniProt E9BSI1); test: Leishmania donovani Ubiquitin Activating Enzyme (LdE1); format: functional; details: 30 µM
T1 sequence (whole entry): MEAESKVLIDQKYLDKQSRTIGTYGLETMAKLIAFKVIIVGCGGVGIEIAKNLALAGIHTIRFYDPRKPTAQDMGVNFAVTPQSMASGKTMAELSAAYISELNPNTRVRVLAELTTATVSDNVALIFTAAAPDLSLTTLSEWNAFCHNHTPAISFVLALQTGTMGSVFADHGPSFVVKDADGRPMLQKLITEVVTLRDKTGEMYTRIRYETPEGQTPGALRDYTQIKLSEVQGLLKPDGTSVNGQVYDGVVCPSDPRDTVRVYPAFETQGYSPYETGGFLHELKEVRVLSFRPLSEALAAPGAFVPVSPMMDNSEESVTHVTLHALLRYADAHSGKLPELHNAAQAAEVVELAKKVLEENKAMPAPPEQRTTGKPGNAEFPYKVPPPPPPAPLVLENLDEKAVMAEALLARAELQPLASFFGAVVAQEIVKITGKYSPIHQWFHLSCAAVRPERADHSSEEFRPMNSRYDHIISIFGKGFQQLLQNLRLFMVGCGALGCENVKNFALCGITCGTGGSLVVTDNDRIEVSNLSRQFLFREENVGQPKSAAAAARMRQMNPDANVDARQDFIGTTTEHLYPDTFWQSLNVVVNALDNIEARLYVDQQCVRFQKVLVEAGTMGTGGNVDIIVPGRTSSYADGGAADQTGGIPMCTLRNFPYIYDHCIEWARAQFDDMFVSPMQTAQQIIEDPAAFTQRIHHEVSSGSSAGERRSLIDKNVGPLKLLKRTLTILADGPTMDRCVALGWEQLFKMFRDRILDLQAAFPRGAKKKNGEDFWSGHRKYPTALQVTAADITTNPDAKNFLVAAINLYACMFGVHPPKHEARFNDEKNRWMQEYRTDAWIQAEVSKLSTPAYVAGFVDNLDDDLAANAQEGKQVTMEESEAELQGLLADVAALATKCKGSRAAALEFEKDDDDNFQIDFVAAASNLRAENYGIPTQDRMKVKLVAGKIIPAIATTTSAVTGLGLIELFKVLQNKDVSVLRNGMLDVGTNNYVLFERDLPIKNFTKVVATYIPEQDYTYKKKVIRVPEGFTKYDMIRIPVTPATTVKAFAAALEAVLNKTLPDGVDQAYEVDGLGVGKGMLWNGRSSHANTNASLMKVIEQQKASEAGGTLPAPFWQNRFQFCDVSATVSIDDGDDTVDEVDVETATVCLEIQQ

[3] = molecular target: Sialic acid-binding Ig-like lectin 9 (Homo sapiens) (UniProt Q9Y336); test: Hs-Siglec9 ALPHAscreen SOP 20170721; details: 10 µM
Trypanosoma cruzi = test: Trypanosoma cruzi phosphomannomutase and mannose-1-phosphate guanylyltransferase assay; format: functional; details: 10 µM
[4] = molecular target: T2, Arginase-2, mitochondrial (Homo sapiens) (UniProt P78540); test: in vitro enzyme assay to detect the production of urea directly proportional to the activity of Arginase II; format: functional; details: 33.3 µM; note: in the data most compounds retested in dose-response had high values
T2 sequence (whole entry): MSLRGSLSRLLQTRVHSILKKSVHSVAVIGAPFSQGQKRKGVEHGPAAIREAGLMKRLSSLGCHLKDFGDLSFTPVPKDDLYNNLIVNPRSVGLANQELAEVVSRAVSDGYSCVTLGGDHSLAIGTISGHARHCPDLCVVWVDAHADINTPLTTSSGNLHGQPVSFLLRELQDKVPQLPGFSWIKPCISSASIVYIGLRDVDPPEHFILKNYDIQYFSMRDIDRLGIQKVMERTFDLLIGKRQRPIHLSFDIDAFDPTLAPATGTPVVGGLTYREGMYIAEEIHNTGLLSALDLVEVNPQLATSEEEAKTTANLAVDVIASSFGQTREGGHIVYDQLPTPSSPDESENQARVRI

[5] = molecular target: T3, Proteasome subunit beta (Trypanosoma cruzi) (UniProt O96673); test: Trypanosoma cruzi proteasome chymotrypsin-like activity (TcProtChymo) assay.; note: in the data most compounds retested in dose-response had high values; format: functional; details: 9.37 µM
T3 sequence (whole entry): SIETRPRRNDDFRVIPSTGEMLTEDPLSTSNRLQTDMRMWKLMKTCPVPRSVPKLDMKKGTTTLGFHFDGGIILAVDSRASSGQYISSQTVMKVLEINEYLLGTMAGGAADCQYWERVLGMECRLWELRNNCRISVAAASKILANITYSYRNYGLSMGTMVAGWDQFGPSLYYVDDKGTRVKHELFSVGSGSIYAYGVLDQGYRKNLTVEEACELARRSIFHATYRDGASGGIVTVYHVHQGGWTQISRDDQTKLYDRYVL

Homo sapiens = organism: Homo sapiens; test: To identify inhibition of the IFN signalling (Jak-Stat) pathway via expression of an eGFP reporter gene under the control of an IFN-stimulated response element (ISRE) containing MxA promoter.; format: functional; details: 30 µM
[6] = molecular target: T4, Tyrosyl-tRNA synthetase, putative (Trypanosoma cruzi (strain CL Brener)) (UniProt Q4DSP6); test: Trypanosoma cruzi tyrosyl tRNA synthetase (TcYRS) _High Tyrosine SOP; format: functional; details: 30 µM; note: in the data most compounds retested in dose-response had high values
T4 sequence (whole entry): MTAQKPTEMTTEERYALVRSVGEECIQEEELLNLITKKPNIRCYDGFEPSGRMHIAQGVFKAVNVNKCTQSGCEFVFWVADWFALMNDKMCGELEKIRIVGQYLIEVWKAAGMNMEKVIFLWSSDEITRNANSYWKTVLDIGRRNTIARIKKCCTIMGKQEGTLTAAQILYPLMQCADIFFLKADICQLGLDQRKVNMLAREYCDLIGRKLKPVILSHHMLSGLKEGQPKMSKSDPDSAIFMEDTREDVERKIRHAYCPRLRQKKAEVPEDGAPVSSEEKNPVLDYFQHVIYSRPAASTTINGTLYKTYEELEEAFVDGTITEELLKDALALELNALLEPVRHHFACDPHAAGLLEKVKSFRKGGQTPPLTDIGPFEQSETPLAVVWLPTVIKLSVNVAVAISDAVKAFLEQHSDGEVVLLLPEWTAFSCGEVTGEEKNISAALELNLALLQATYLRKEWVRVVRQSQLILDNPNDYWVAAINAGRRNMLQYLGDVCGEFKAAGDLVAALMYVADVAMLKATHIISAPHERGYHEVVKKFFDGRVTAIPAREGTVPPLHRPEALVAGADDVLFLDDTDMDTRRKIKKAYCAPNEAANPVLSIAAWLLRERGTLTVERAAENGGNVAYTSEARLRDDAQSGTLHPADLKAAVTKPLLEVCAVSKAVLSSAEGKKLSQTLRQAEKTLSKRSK

[7] = molecular target: T4, Tyrosyl-tRNA synthetase, putative (Trypanosoma cruzi (strain CL Brener)); test: Trypanosoma cruzi tyrosyl tRNA synthetase (TcYRS) SOP; format: functional; details: 30 µM
[8] = molecular target: Chromo domain-containing protein 1 (Saccharomyces cerevisiae (strain ATCC 204508 / S288c) (Baker's yeast)) (UniProt P32657); test: ScCHD-1 Enzyme Inhibition Assay; format: functional; details: 30 µM; note: in the data most compounds retested in dose-response had high values
Chromo domain-containing protein 1 (Saccharomyces cerevisiae (strain ATCC 204508 / S288c) (Baker's yeast)), sequence (P32657 whole entry, the tested form may be a part): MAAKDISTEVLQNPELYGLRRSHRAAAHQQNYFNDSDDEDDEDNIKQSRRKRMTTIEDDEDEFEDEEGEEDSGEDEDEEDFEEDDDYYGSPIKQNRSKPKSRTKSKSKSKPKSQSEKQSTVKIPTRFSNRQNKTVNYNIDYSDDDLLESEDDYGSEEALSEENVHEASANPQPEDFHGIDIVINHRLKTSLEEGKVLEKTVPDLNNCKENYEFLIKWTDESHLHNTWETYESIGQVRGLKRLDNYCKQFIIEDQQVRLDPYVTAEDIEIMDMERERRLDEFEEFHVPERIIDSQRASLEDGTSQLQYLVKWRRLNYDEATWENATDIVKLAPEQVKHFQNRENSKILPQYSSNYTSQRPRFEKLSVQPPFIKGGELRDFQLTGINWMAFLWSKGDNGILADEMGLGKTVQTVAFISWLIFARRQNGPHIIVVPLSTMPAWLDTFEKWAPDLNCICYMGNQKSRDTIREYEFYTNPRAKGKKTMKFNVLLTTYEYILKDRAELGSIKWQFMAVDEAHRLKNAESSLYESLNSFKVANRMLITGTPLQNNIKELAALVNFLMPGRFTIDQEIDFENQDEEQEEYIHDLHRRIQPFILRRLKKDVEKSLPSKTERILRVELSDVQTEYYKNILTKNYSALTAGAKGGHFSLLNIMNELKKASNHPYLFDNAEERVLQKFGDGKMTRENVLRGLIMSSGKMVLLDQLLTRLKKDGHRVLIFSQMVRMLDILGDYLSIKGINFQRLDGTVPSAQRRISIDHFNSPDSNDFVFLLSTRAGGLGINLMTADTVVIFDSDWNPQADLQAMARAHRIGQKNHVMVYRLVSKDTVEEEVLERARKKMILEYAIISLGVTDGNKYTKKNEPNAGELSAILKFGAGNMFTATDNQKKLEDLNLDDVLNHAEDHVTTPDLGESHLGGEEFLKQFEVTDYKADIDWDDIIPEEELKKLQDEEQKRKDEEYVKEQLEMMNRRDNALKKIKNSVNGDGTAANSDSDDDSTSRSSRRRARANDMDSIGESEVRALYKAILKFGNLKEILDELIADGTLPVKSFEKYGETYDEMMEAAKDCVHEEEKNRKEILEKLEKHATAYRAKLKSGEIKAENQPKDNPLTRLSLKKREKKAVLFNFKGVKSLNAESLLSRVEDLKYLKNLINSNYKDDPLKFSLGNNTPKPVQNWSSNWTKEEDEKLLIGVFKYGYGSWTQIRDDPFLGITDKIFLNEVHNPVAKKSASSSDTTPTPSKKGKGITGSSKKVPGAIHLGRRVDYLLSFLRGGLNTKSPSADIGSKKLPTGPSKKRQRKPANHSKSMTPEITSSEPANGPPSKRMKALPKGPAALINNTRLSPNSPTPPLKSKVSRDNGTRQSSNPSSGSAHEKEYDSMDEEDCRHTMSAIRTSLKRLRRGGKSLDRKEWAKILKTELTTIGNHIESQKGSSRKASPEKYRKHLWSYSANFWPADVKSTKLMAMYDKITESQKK

Protein translocase subunit SecA (Escherichia coli (strain K12)), sequence (P10408 whole entry): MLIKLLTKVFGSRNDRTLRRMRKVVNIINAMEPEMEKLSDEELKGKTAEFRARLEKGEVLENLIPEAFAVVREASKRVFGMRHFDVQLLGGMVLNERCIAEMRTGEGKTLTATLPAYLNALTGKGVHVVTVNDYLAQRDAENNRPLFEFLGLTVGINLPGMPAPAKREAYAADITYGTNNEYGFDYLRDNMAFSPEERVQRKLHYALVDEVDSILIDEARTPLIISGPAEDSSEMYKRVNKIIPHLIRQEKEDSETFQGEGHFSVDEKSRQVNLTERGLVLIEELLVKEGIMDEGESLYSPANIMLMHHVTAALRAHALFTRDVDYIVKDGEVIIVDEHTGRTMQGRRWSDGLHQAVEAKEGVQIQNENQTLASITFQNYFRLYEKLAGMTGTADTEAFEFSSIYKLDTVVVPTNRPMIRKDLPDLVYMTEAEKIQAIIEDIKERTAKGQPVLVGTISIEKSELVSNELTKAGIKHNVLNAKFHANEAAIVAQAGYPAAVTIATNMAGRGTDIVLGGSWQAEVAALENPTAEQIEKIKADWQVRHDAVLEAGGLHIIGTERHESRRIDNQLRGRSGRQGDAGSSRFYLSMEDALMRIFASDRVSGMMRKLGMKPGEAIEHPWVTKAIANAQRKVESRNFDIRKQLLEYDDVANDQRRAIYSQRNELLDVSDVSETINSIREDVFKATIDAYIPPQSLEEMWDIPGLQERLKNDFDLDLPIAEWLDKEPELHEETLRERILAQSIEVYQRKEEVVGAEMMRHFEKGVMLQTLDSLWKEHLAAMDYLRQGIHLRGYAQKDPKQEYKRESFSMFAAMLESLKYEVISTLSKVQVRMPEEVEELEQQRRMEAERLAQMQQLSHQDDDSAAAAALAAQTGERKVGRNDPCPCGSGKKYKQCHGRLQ
Sialic acid-binding Ig-like lectin 9 (Homo sapiens), sequence (Q9Y336 whole entry): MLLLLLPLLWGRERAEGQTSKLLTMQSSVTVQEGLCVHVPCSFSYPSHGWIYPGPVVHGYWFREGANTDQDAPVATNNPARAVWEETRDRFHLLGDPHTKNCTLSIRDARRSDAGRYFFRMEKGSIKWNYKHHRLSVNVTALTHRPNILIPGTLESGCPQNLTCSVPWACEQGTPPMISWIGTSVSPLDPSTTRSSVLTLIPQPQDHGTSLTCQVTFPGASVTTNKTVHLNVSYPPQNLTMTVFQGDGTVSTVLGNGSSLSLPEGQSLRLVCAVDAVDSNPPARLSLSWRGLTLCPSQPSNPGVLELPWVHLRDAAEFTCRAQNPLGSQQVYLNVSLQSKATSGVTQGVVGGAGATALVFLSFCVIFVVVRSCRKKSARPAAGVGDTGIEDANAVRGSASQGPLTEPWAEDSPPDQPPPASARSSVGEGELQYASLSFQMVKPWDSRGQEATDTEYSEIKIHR

Structure (SMILES)	Percent Effect [1] [%]	Percent Effect [2] [%]	Percent Effect [3] [%]	Percent Effect (Trypanosoma cruzi) [%]	Percent Effect [4] [%]	Percent Effect [5] [%]	Percent Effect (Homo sapiens) [%]	Percent Effect [6] [%]	Percent Effect [7] [%]	Percent Effect [8] [%]
Cc1cccc(-c2noc(CN3CCCC3Cn3cccn3)n2)c1 (stereo not given)	-4.47	-13.3	4.15	2.81	-0.887	9.07	35.3	1.58	2.56	-6.03
Cc1ncoc1C(=O)N1CCn2c(COCC3CC3)cnc2C1C (stereo not given)	-6.41	9.09	-3.19	0.487	-0.81	10.2	-4.92	7.89	12.8	-2.4
CC(C)NC(=O)C1CN(C(=O)N2CCCC2)CC12CCOCC2 (stereo not given)	-1.18	-3.9	-4.49	-1.27	-4.45	-6.62	5.24	2.63	2.56	2.05
O=C(CC1CC1)N1C[C@@H]2CCN(c3cnccn3)C[C@@H]2C1	-1.69	14.3	4.05	1.69	0.913	5.06	16.8	5.8	15	-3.72
CN(C)CC1CN(Cc2coc(-c3ccccc3Cl)n2)CCO1 (stereo not given)	-1.66	13.3	-4.39	-2.41	2.66	10.6	3.83	0.526	5.13	-10.4
CN1CCC(c2ncc3c(n2)CCN(C(=O)CC2C=CCC2)C3)CC1 (stereo not given)	1.34	14.7	-4.21	-1.58	3.1	9.03	7.04	12.7	22.5	-23.1
COCCCN1CC2(CCCCN2C(=O)c2ccsc2)CC1=O (stereo not given)	0.227	3.9	1.99	2.44	1.83	0.601	15.2	0	7.5	2.21
CN1CC(c2ccccc2)CC12CCN(C(=O)c1cncc(Cl)c1)CC2 (stereo not given)	-4.25	5.41	3.4	-0.679	0.35	12.3	12.2	7.98	14.6	-5.7
COc1ncc(C2CC(=O)NCc3nc4ccccn4c32)cn1 (stereo not given)	-5.62	5.41	1.68	-1.46	1.75	6.34	3.05	7.98	14.6	-1.5
CNc1ccc(CC2CCCN(C(=O)c3cncnc3C)C2)nn1 (stereo not given)	3.9	12	-5.1	-6.31	8.41	13	4.65	1.06	10	-22.6
Cc1cc(CN(C)C(=O)c2ccc(C(F)(F)F)nc2)no1	-1.51	-2.67	3.03	-3.61	3.1	1.27	-6.24	-1.58	5.13	14.8
COc1ccc(CC(=O)N2C[C@@H]3COC[C@]3(CN(C)C)C2)cc1	-3.95	-42.9	3.29	3.8	-6.07	1.15	-12.9	-26.8	-43.6	1.23
Cc1cccc(N2CCN(C(=O)Nc3cnn(CC(N)=O)c3)CC2)c1	0.381	20.5	-9.92	5.73	6.56	1.28	-6.7	4.31	25.3	-4.54
NC(=O)NC(=O)CCN1CCCN(c2nccs2)CC1	-0.41	10.7	-0.94	-4.02	3.1	9.41	13.6	7.89	10.3	-7.5
CCc1nc(C2CCCN2C(=O)c2ccoc2C)no1 (stereo not given)	2.59	-2.56	10.5	0.469	5.74	2.3	17.4	-0.478	-18.1	0.101
CC(C)(C)C(O)CN1CCN(C(=O)c2cccc3[nH]ncc23)CC1 (stereo not given)	-8.1	20.5	-18.1	4.41	-0.41	20.4	1.83	3.35	22.9	22.1
Cc1cncc(C2CCCN(C(=O)c3cccn3C)C2)n1 (stereo not given)	-1.26	17.3	-0.809	1.97	1.33	13.3	-5.79	7.41	12.5	-25
Cc1nn(C)c(N(C)C)c1CNC(C)COc1cccc(F)c1 (stereo not given)	-4.28	-5.2	-1.85	-6.16	-2.66	5.26	9.12	-3.92	-4.71	-2.29
COc1cccc(CN2CCCC3(CCN(C(=O)c4ccco4)C3)C2)c1 (stereo not given)	-3.23	9.09	0.7	0.563	5.02	17.8	5.54	14.5	15	-3.31
CC(C)NC(=O)CC1COC2(CCN(Cc3cccs3)CC2)C1 (stereo not given)	-3.1	16.9	-2.18	-3.19	1.37	4.89	-2.98	4.83	7.5	-13.3
COc1cccc(-n2nnc(C(=O)N3CCNC(=O)C3)c2C)c1	-4.4	15.4	-22.9	9.11	0.41	8.96	16	5.26	25.3	22.3
NCc1cn(-c2ccccc2C(=O)NCc2cccc(Cl)c2)cn1	0.846	9.33	-1.67	-7.3	1.33	6.4	-3.19	3.17	12.5	-24.5

From ChEMBL document CHEMBL3988442, “University of Dundee, Small-Polar-MMV Screening Library” (2021)
